Many of the other results were omitted from the sample, so hits are more common in it than they were.
CD40 NFkB inh: CD40 pathway inhibition in BL2 cells; BL2 NF-kB luciferase reporter, CD40L-induced, 4 h; inhibition, % at 10 µM; 83,000 tested, 0.94% active;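 active = mean inhibition of at least 50% with a set share of replicates also reaching that level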;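 note: 0% = neutral control wells and 100% = IKK inhibitor VII at 50 µM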
* marks the source's active call; other numbers are inactive results; [ ] = remark or other dose.

Screening CC(=O)NCc1nnc2c3ccccc3c(-c3ccccc3)nn12 returned CD40 NFkB inh 15.6.
Screening CC(C)[C@H](N)C(=O)N[C@H]1CCC2C3CC=C4C[C@@H](O)CC[C@]4(C)C3CC[C@@]21C (some centres not stated) returned CD40 NFkB inh 71.0*.
For COC(=O)[C@H](C)NC(=O)Nc1ccc(S(N)(=O)=O)cc1 the results were CD40 NFkB inh 13.7.
Screening Cc1cc(Nc2nc3c(c(=O)n(C)c(=O)n3C)n2C)n(-c2ccc(Cl)cc2)n1 returned CD40 NFkB inh -4.9.
c1ccc(-c2nc(NCCCn3ccnc3)c3ccccc3n2)cc1 was read as CD40 NFkB inh 18.3.
`CCC(=O)N1[C@H](CO)[C@H](c2ccc(C3=CCCCC3)cc2)[C@H]1CNCC1CCC1` gave CD40 NFkB inh -2.5[25 µM].
Screening CCCCCCCCNc1ncnc2ccccc12 returned CD40 NFkB inh 10.0.
`COc1ccc(-c2ccc(NC(=O)c3ccco3)cc2)nn1` gave CD40 NFkB inh 82.4*.
Screening Cc1c(C(=O)NCCc2ccccc2)oc2ccc(S(=O)(=O)N3CCOCC3)cc12 returned CD40 NFkB inh -15.5.
For CCCC(=O)Nc1ccc(Br)c(Cl)c1 the results were CD40 NFkB inh 8.7.
For CC(=O)Cn1c(CN2CCCC2)nc2ccccc2c1=O the results were CD40 NFkB inh -0.3.
Screening O=C1NC2c3c(Cl)sc(Cl)c3C(=O)C2O1 (configuration not stated) returned CD40 NFkB inh 55.5*.
Screening C[C@H]1CN(C)C(=O)Cc2cc(N(C)C)ccc2O[C@H]1CN(C)S(C)(=O)=O returned CD40 NFkB inh 5.5.
Screening O=C([C@H]1[C@H](CO)[C@H]2Cn3c(cccc3=O)[C@@H]1N2C(=O)c1ccccn1)N1CCCCC1 returned CD40 NFkB inh 13.0[25 µM].
Screening COC(=O)CCS(=O)(=O)c1nc(-c2ccccc2)cc(C(F)(F)F)n1 returned CD40 NFkB inh 95.3*.
CCS(=O)(=O)N1CC2(CN(Cc3ccccc3F)[C@H](CO)c3[nH]c4cc(OC)ccc4c32)C1 was read as CD40 NFkB inh 4.5[25 µM].
OC[C@@H]1[C@H](c2ccc(C3=CCCCC3)cc2)[C@@H](CNC2CCCC2)N1CC1CC1 was read as CD40 NFkB inh -1.1.
Screening COc1cccc(NC(=O)N[C@@H]2CC[C@@H](CC(=O)N3CCN(C)CC3)O[C@@H]2CO)c1 returned CD40 NFkB inh 2.6[25 µM].
For CCCC#Cc1ccc2c(c1)[C@H]1[C@H](CCN1C(=O)C1CCCCC1)[C@@H](CO)N2 the results were CD40 NFkB inh 0.9[25 µM].
O=C(C1CCOCC1)N1CC(=O)N2[C@@H](CO)[C@H](c3ccc(C#CCc4ccccc4)cc3)[C@@H]2C1 was read as CD40 NFkB inh 4.0[25 µM].
CN1C(=O)c2cc(NC(=O)C3CCCC3)ccc2OC[C@H]2O[C@@H](CC(=O)NCCc3ccncc3)CC[C@@H]21 was read as CD40 NFkB inh 7.8.
`CC(C)C#Cc1ccc([C@H]2[C@@H](CO)N3C(=O)CN(C(=O)NC4CCCCC4)C[C@@H]23)cc1` gave CD40 NFkB inh -2.9.
`COc1ccc(CN2CC3(CCN(C(=O)Cc4ccncc4)CC3)c3c([nH]c4cc(OC)ccc34)[C@@H]2CO)cc1` gave CD40 NFkB inh 15.1[25 µM].
Screening O=C(O)c1cc(-c2ccccc2)c(N2CCOCC2)s1 returned CD40 NFkB inh 7.7.
C[C@@H]1CN([C@H](C)CO)C(=O)c2c(c3ccccc3n2C)-c2ccccc2CO[C@@H]1CN(C)S(C)(=O)=O was read as CD40 NFkB inh -7.8.
`Cc1cc(C(=O)CN2C(=O)c3ccccc3S2(=O)=O)c(C)n1CC1CCCO1` (configuration not stated) gave CD40 NFkB inh 13.1.
For COc1ccc2cc(-c3cc(C(=O)O)c4ccccc4n3)ccc2c1 the results were CD40 NFkB inh 83.5*.
`COc1ccc(NC(=O)Nc2ccc3c(c2)C(=O)N([C@H](C)CO)C[C@H](C)[C@H](CN(C)Cc2ccc(C(F)(F)F)cc2)OCCCC[C@H](C)O3)cc1` gave CD40 NFkB inh 5.1.
`C[C@@H]1CN(C)C(=O)c2cccc(N)c2O[C@H]1CN(C)C(=O)OC(C)(C)C` gave CD40 NFkB inh 7.3.
COc1ccc(S(=O)(=O)Nc2ccc3c(c2)C(=O)N([C@@H](C)CO)C[C@H](C)[C@@H](CN(C)Cc2ccc(C(F)(F)F)cc2)OCCCC[C@@H](C)O3)cc1 was read as CD40 NFkB inh 76.2*[25 µM].
For COc1cccc(-c2ccc3n(c2=O)C[C@H]2[C@H](CO)[C@@H](C(=O)N(C)C)N(C(=O)C4CCCC4)[C@@H]32)c1 the results were CD40 NFkB inh -0.4.
Screening Cc1ccccc1S(=O)(=O)/N=C(/Nc1nc2ccccc2s1)c1ccccc1 returned CD40 NFkB inh -78.1.
O=C(Nc1ccc(S(=O)(=O)N2CCCC2)cc1)c1cnccn1 was read as CD40 NFkB inh -2.9.
For O=C(C[C@@H]1CC[C@H]2NC[C@H](O)COC[C@@H]2O1)NCc1ccc(Oc2ccccc2)cc1 the results were CD40 NFkB inh 0.1.
`CC1(C)CC[C@]2(C(=O)n3ccnc3)CC[C@]3(C)[C@H](C(=O)C=C4[C@@]5(C)C=C(C#N)C(=O)C(C)(C)[C@@H]5CC[C@]43C)[C@@H]2C1` gave CD40 NFkB inh 92.4*.
O=C(COc1cccnc1[N+](=O)[O-])Nc1c(Cl)cccc1Cl was read as CD40 NFkB inh 4.5.
Nc1ncnc(Sc2ncccn2)c1[N+](=O)[O-] was read as CD40 NFkB inh 84.3*.
Screening C[C@@H]1CN([C@H](C)CO)C(=O)c2cc(NS(=O)(=O)c3ccc(Cl)cc3)ccc2O[C@@H](C)CCCCO[C@H]1CN(C)Cc1ccc(Cl)c(Cl)c1 returned CD40 NFkB inh 27.5.
COc1ccc(S(=O)(=O)N(C)C[C@@H]2Oc3ccc(NC(=O)Nc4ccc(C(F)(F)F)cc4)cc3C(=O)N([C@@H](C)CO)C[C@@H]2C)cc1 was read as CD40 NFkB inh 77.3*[25 µM].
Screening O=C(O)c1cccnc1SCCc1ccccc1 returned CD40 NFkB inh -58.4.
Screening C[C@@H]1CCCCO[C@@H](CN(C)Cc2ccc(Cl)c(Cl)c2)[C@@H](C)CN([C@@H](C)CO)C(=O)c2cc(NS(=O)(=O)c3cccs3)ccc2O1 returned CD40 NFkB inh 35.5[25 µM].
Screening Cc1noc(C)c1NC(=O)N(C)C[C@@H]1OCCCC[C@H](C)Oc2ccc(NC(=O)Nc3ccc(C(F)(F)F)cc3)cc2C(=O)N([C@H](C)CO)C[C@@H]1C returned CD40 NFkB inh 28.4[25 µM].
For CC(=O)N(C)C[C@H]1Oc2ccc(N(S(C)(=O)=O)S(C)(=O)=O)cc2C(=O)N(C)C[C@@H]1C the results were CD40 NFkB inh 18.4.
O=C(COC(=O)c1ccccc1-c1ccccc1[N+](=O)[O-])c1ccccc1 was read as CD40 NFkB inh -11.7.
Screening CCN(Cc1ccccc1)S(=O)(=O)c1ccc(C(=O)N(CCCN(C)C)c2nc3cc4c(cc3s2)OCCO4)cc1 returned CD40 NFkB inh 16.0.
Screening C[C@@H]1COCn2nncc2CC[C@@H](Cc2ccccc2)C(=O)N1 returned CD40 NFkB inh -0.7.
`N#C[C@H]1[C@H](c2ccc(C#Cc3ccc(F)cc3)cc2)[C@H](CO)N1C(=O)C1CC1` gave CD40 NFkB inh -26.3.
CC(C)NC(=O)Nc1ccc2c(c1)CC(=O)N(C)C[C@@H](C)[C@@H](CN(C)C(=O)NC(C)C)O2 was read as CD40 NFkB inh 14.3.
`COC(=O)c1ccc(CSc2cc(C)c3ccccc3n2)o1` gave CD40 NFkB inh 65.7*.
`N#C[C@H]1N[C@H](CO)[C@H]1c1ccc(C#CC2CCCC2)cc1` gave CD40 NFkB inh 61.8*.
For O=C(NC1CCCCC1)[C@H]1[C@H](CO)[C@H]2Cn3c(cccc3=O)[C@@H]1N2CC1CCCC1 the results were CD40 NFkB inh -6.4.
For COc1ccc(-c2ccc([C@@H]3[C@@H](CO)N4C(=O)CN(Cc5ccccc5)C[C@H]34)cc2)cc1 the results were CD40 NFkB inh -9.0[25 µM].
For NC(=O)c1ccc(C23CC4CC(CC(C4)C2)C3)o1 the results were CD40 NFkB inh -1.3.

Assay outcomes deposited in PubChem BioAssay by Broad Institute.
